HT1080 IDH1KD tx: qHTS for induction of synthetic lethality in tumor cells producing 2HG: qHTS for the HT-1080-IDH1KD cell line. actives 2% (n = 360,000). HT-1080 IDH1 knockdown viability, ATP luminescence, 48 h. Potency, µM (doses to about 46.1 µM), without a hit: at the highest dose activity, negative = toxicity, most hits filed as cytotoxic;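 note: 0% = DMSO wells and -100% = cell-free medium wells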
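Viability of IDH1-knockdown HT-1080 fibrosarcoma cells was assessed by CellTiter-Glo after 48 h at 37 °C with titrated compound; concentration-effect curves were classified by fit quality and response size.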
KB-3-1 tox: qHTS assay for MDR1-selective chemotherapeutics: Primary screen using the parental adenocarcinoma cell KB-3-1; KB-3-1 viability, CellTiter-Glo ATP luminescence, 72 h; Potency, µM (titrated, usually from 46.1 µM), usual class: cytotoxic; actives 1.4% (n = 400,000); AID 1347075, 2019; note: % is set by controls: 0 for no effect and ±100 for the full control effect; nearly all actives have a fitted effect of over 60% in size
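Parental KB-3-1 viability, qHTS format: 72 h compound exposure, 37 °C; CellTiter-Glo; media-only wells and DMSO plates as controls; concentration-effect fits on corrected data.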
KB-V1 cytotox: qHTS assay for MDR1-selective chemotherapeutics: Primary screen using the drug-selected MDR subline cells KB-V1. KB-V1 MDR cells viability, CellTiter-Glo, 72 h. Potency, µM (doses to about 46.1 µM), actives largely listed as cytotoxic. actives 3.4% (n = 400,000); note: % is set by controls: 0 for no effect and ±100 for the full control effect; nearly all actives have a fitted effect of over 60% in size
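KB-V1, DMEM (no phenol red) + 10% FBS; cpd pin-transferred, titration series; 72 h, 37 degrees C; CellTiter-Glo, luminescence. Data normalized, curve-fit.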
MCF10A rereplic: A quantitative high throughput screen for small molecules that induce DNA re-replication in MCF 10a normal breast cells; MCF 10A DNA re-replication, Hoechst nuclear intensity, 48 h; Potency, µM (doses to about 46.1 µM), for the others: at the highest dose activity, positive = re-replication, actives largely listed as activators; actives 2.9% (n = 350,000); note: % of control where 0% means no effect; nearly all actives have a fitted effect of over 50% in size
SW480 rerep: A quantitative high throughput screen for small molecules that induce DNA re-replication in SW480 colon adenocarcinoma cells | Potency, µM (top dose mostly 46.1 µM), for the others: top-dose re-replication activation, most hits filed as activators | actives 1.8% (n = 340,000) | SW480 DNA re-replication, Hoechst DNA content imaging, 48 h; note: % of control where 0% means no effect; nearly all actives have a fitted effect of over 55% in size
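Treated cells incubate 48 hr (37 C, 5% CO2), are stained 40 min with Hoechst, and nuclear fluorescence is enumerated; a rise in nuclei with high DNA signal marks re-replication.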
HT1080-NT tox: qHTS for induction of synthetic lethality in tumor cells producing 2HG: qHTS for the HT-1080-NT fibrosarcoma cell line | AID 686970, 2013 | actives 1.6% (n = 360,000) | Potency, µM (titrated, usually from 46.1 µM), for the others: at the top dose activity, negative = less viability, hits mostly cytotoxic | HT-1080-NT fibrosarcoma viability, CellTiter-Glo ATP luminescence, 48 h;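 note: NT is the 2HG producing partner of a matched IDH1 knockdown line; 0% = DMSO-treated cells and -100% = media-only wells without cells; nearly all actives have a fitted effect of over 55% in size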
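750 cells/well, RPMI + 5% FBS; 2 h settle, compound pin-transfer, 48 h at 37 degrees C. CellTiter-Glo 10 min RT, luminescence. Normalized to DMSO and media-only wells.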
* marks the source's active call; other numbers are inactive results; ! = not confirmed by another sample; [ ] = another dose, or the depositor's remark. Hits are enriched below; roughly 8% of the tested compounds scored in any of these assays. Calls come from the whole dose curve; as a rule, active = well fitted curve in the direction sought with a large enough effect; inconclusive = small, poorly fitted or top-dose-only effect, or another doubt; inactive = no such curve, though single readings can be large; an effect the other way counts as inactive or inconclusive. Potency is the fitted concentration of half-maximal effect.

For O=C(c1cccc(NS(=O)(=O)c2cccc(F)c2)c1)N1CCCC1 the results were HT1080 IDH1KD tx 7.5%, KB-3-1 tox inactive, KB-V1 cytotox inactive, MCF10A rereplic -1.5%, SW480 rerep -8.1% and HT1080-NT tox 15.9%.
For Cc1ccc(NCCN(C)C)c2c(=O)c3cc(O)ccc3sc12 the results were HT1080 IDH1KD tx inconclusive, KB-3-1 tox inconclusive, KB-V1 cytotox 11.6µM*, MCF10A rereplic 8.0%, SW480 rerep inconclusive and HT1080-NT tox inconclusive.
For CN(CCCNC(=O)c1cccn2c(=O)c3ccccc3nc12)Cc1ccccc1 the results were HT1080 IDH1KD tx 20µM*, KB-3-1 tox inconclusive, KB-V1 cytotox inconclusive, MCF10A rereplic inconclusive, SW480 rerep inconclusive and HT1080-NT tox inconclusive.
Screening S=C(NCCc1ccccn1)Nc1cc(Cl)cc(Cl)c1 returned HT1080 IDH1KD tx -16.0%, KB-3-1 tox inactive, KB-V1 cytotox inactive, MCF10A rereplic inconclusive, SW480 rerep 5.6% and HT1080-NT tox inconclusive.
Screening COc1cc(CNCc2cccc3ccccc23)cc(OC)c1 returned HT1080 IDH1KD tx -7.5%, KB-3-1 tox inactive, KB-V1 cytotox inactive, MCF10A rereplic 9.4%, SW480 rerep 0.3% and HT1080-NT tox -10.8%.
`CCCCN1C(C(=O)c2ccccc2)=C(OC(=O)CC)c2ccccc2S1(=O)=O` gave KB-3-1 tox 14.6µM* and KB-V1 cytotox inactive.
`C[C@H](O)[C@@H]1C(=O)N2CCc3c([nH]c4ccccc34)[C@@H]2C[C@@H]1N(C)C(=O)NC1CCCCC1` gave HT1080 IDH1KD tx -4.5%, KB-3-1 tox inconclusive, KB-V1 cytotox inactive and HT1080-NT tox -4.6%.
`CCN(CC)S(=O)(=O)c1ccc(S(=O)(=O)N2CCCC2)cc1` gave HT1080 IDH1KD tx -3.7%, KB-3-1 tox inactive, KB-V1 cytotox inactive, MCF10A rereplic -0.7%, SW480 rerep -1.8% and HT1080-NT tox 1.4%.
`Cc1[nH]c2ccccc2c1/C=C/c1cc[n+](C)cc1` gave HT1080 IDH1KD tx -7.1%, KB-3-1 tox 10.3µM*, KB-V1 cytotox inactive, MCF10A rereplic -3.8%, SW480 rerep 5.7% and HT1080-NT tox -23.4%.
For Cc1cc2c(cc1C)N[C@]1(C[C@H]3CCCC(=O)N4CC[C@@H](C1)[C@@H]34)C(=NC(C)(C)CC(C)(C)C)N2 the results were HT1080 IDH1KD tx -10.9%, KB-3-1 tox inconclusive, KB-V1 cytotox 20.6µM*!, MCF10A rereplic 37.1%, SW480 rerep inconclusive and HT1080-NT tox -14.6%.
Screening O=C(Nc1nc2ccccc2s1)c1cc(-c2ccccc2)nn1-c1ccccc1 returned HT1080 IDH1KD tx inconclusive, KB-3-1 tox inconclusive, KB-V1 cytotox 20.6µM*, MCF10A rereplic inconclusive, SW480 rerep 14.4% and HT1080-NT tox -29.5%.
Screening Cc1nc(N2CCN(c3ccccc3O)CC2)c2c(-c3ccccc3)csc2n1 returned HT1080 IDH1KD tx inconclusive, KB-3-1 tox inconclusive, KB-V1 cytotox inactive, MCF10A rereplic 13µM*, SW480 rerep inconclusive and HT1080-NT tox -27.0%.
`O=C(CSc1nc2ccccc2c2nc(-c3ccccc3)nn12)Nc1ccc(Br)cc1` gave KB-3-1 tox inactive and KB-V1 cytotox inactive.
Screening Cc1ccc2cc(CN(Cc3ccco3)C(=O)c3cccs3)c(=O)[nH]c2c1 returned HT1080 IDH1KD tx 5.8µM*, KB-3-1 tox inconclusive, KB-V1 cytotox 5.17µM*, MCF10A rereplic 2.59µM*, SW480 rerep 14.6µM* and HT1080-NT tox 4.61µM*.
Cc1ccc(S(=O)(=O)N2CCN(CC(=O)N/N=C\c3ccc(Cl)c([N+](=O)[O-])c3)CC2)cc1 was read as HT1080 IDH1KD tx -2.2%, KB-3-1 tox inactive, KB-V1 cytotox inactive, MCF10A rereplic 4.9% and HT1080-NT tox 1.7%.
O=C(c1ccc(Cl)cc1)C1CCCN(Cc2cccn2-c2ccccn2)C1 (stereo not given) was read as HT1080 IDH1KD tx 23.1µM*, KB-3-1 tox inactive, KB-V1 cytotox inactive, MCF10A rereplic 5.6%, SW480 rerep 2.1% and HT1080-NT tox 16.4µM*.
COc1ccc(CNc2ccc3cc(S(=O)(=O)N4CCCCC4)ccc3n2)cc1 was read as KB-3-1 tox inconclusive and KB-V1 cytotox inactive.
COc1cccc(C(c2sc3nc(-c4ccco4)nn3c2O)N2CCC(O)CC2)c1 (stereo not given) was read as KB-3-1 tox inactive and KB-V1 cytotox inactive.
Cc1nn(-c2ccccc2)c2c1N(CC(=O)N1CCN(c3ccccc3F)CC1)C(=O)CS2 was read as KB-3-1 tox inactive and KB-V1 cytotox inactive.
For CCc1ccc(C(=O)NNc2cc(Cl)cc(Cl)c2)cc1 the results were HT1080 IDH1KD tx inconclusive, KB-3-1 tox inactive, KB-V1 cytotox inconclusive, MCF10A rereplic 25.8%, SW480 rerep 11.3% and HT1080-NT tox -28.0%.
`CNC(=S)N=Nc1c(O)[nH]c2ccc(C(C)C)cc12` gave HT1080 IDH1KD tx -1.5%, KB-3-1 tox inconclusive, KB-V1 cytotox 20.6µM*, MCF10A rereplic 2.8%, SW480 rerep -33.2% and HT1080-NT tox 1.4%.
`CCc1oc2ccccc2c1C(=O)CCN1CCCCC1` gave HT1080 IDH1KD tx -9.1%, KB-3-1 tox inactive, KB-V1 cytotox inactive, MCF10A rereplic 9.2µM*, SW480 rerep 11.5% and HT1080-NT tox -6.2%.
`CCn1c2c(c(=N)c3c1CCC3)CCCC2` gave HT1080 IDH1KD tx -19.4%, KB-3-1 tox 11.6µM*, KB-V1 cytotox inconclusive, MCF10A rereplic 9.0%, SW480 rerep 5.0% and HT1080-NT tox inconclusive.
O=C(CNS(=O)(=O)c1ccc(Br)s1)NCc1ccc(F)cc1 was read as HT1080 IDH1KD tx 14.3%, KB-3-1 tox inactive, KB-V1 cytotox inactive, MCF10A rereplic 8.8%, SW480 rerep -4.7% and HT1080-NT tox 6.1%.
